From PubChem BioAssay

Key:
[1] = molecular target: Tumor necrosis factor receptor superfamily member 10B (Homo sapiens) (UniProt O14763); assay: caspase-8 TRAIL sensitization, hit retest, confirmation, cell-based, NB7+caspase-8, with/without TRAIL, luminescence panel (AID 651596); conditions: NB7 neuroblastoma + caspase-8, TRAIL sensitization, luminescence viability, with TRAIL, mean of runs, at 10 µM, stronger effect = higher value
[2] = as above; conditions: NB7 neuroblastoma + caspase-8, without TRAIL, luminescence viability, without TRAIL, mean of runs, at 10 µM

Chain of Tumor necrosis factor receptor superfamily member 10B (Homo sapiens) (O14763 whole entry, looked up): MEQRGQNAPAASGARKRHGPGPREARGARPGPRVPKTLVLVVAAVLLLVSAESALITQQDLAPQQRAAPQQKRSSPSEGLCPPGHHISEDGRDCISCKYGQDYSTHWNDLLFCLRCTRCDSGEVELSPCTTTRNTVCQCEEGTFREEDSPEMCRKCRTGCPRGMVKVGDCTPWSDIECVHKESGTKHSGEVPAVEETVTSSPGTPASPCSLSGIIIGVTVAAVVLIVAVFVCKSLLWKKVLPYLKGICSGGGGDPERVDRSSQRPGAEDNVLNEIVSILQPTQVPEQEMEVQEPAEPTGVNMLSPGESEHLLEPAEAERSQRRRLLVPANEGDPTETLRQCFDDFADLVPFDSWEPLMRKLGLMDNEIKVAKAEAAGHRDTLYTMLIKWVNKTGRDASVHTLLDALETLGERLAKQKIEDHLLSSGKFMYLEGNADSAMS

SMILES	activity [1]	activity [2]
O=[N+]([O-])c1ccc(N2CCN(Cc3ccccc3)CC2)c2c1no[n+]2[O-]	99.2%	99.1%
COc1ccc(C2c3ccc4ccccc4c3Oc3ncn(CCCN(C)C)c(=N)c32)cc1 (stereo not given)	24.2%	76.8%
Cc1ccc(Nc2nc(CSc3nnnn3C)cs2)cc1	23.2%	8.93%
CCCCCCCCCCCCCCCC[n+]1ccc(C(N)=O)cc1	92.1%	88.5%
CN(C)C=Nc1ccc2nc3c(cc2c1)[nH]c1ccccc13	76.7%	76.3%
CC(C)(C)c1ccc(-c2noc(CCC(=O)N3CCOCC3)n2)cc1	66.5%	64.2%
O=C(Nc1ccc(N2CCN(C(=O)c3ccccc3)CC2)cc1)c1cc2ccccc2o1	70.8%	50.3%
CS(=O)(=O)c1ccc2nc(NC(=O)c3cccc([N+](=O)[O-])c3)sc2c1	69.4%	71.3%
CS(=O)(=O)Nc1cccc(NC(=O)C2Cc3c(-c4ccco4)ccnc3O2)c1 (stereo not given)	35.7%	27.8%
Cn1cc(S(=O)(=O)CC(=O)N2CCCc3ccccc32)c2ccccc21	1.93%	-0.4%
CCOc1cc(NC2CS(=O)(=O)CC2O)c(OCC)cc1NC(=O)c1ccccc1 (stereo not given)	-26.1%	-33.2%
CNC[C@@H](CC1CCCCC1)NC[C@H](CC(C)C)NCCc1cccc(C(F)(F)F)c1	99.4%	99.7%
CC/C(=N\NC(=O)c1csc(C)c1C)c1cccs1	57.8%	55.5%
CC(C)(C)c1ccc(NC(=O)c2ccsc2)cc1	73.7%	71.9%
COc1ccc(/C=N/Nc2nnc(Cc3ccccc3)c(=O)[nH]2)cc1OC	60.6%	59.2%
